Each structure is given as a SMILES string. “And” between values parts separate entries of the source, which are not always exact repeats. Equal values may be shown once. Results filed as inconclusive are left out. The source holds several records for some structures; these can differ, active in one and inactive in another. The source made the active and inactive calls. Unless noted, calls follow the shape of the dose curve; as a rule, active = well fitted curve in the direction sought with a large enough effect in the repeat runs; inconclusive = weak or mixed curves; inactive = no such curve, though single readings can be large; an effect the other way counts as inactive or inconclusive.

A short description of assay [1]: qHTS assay to test for compound auto fluorescence at 535 nm (green) in HEK293 cells (AID 720680). (In general: qHTS replaces the single test concentration by a dilution series.)
The nature of assay [2]: qHTS assay to test for compound auto fluorescence at 460 nm (blue) in HEK293 cell free culture (AID 720681). The procedure, abridged: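 Blue fluorescence (Ex 405/Em 460 nm, triamterene-equivalent) was read immediately after pin transfer of compound or DMSO into medium (DMEM, 10% FBS) without cells.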
Assay [3] can be described thus: qHTS assay to test for compound auto fluorescence at 535 nm (green) in HEK293 cell free culture (AID 720682). The method in brief:
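No cells present: wells hold DMEM supplemented with 10% FBS, into which compound or vehicle is pinned. Green emission is then recorded (485 nm excitation, 535 nm emission) and scaled to fluorescein.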

Assay [4] is described as follows: qHTS assay to test for compound auto fluorescence at 590 nm (red) in HEK293 cell free culture (AID 720683). The method in brief:
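Red-channel autofluorescence of compounds in culture medium (DMEM, 10% FBS), no cells, measured at 540/590 nm. Rose Bengal sodium is the reference fluorophore for equivalence.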

Assay [5] in a line: qHTS assay to test for compound auto fluorescence at 590 nm (red) in HepG2 cell free culture (AID 720684). The procedure, abridged: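 Plate contents were MEM with 10% FBS plus test compound or DMSO, no cells. Fluorescence was recorded with 540 nm excitation and 590 nm emission.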
Assay [6] in a line: qHTS assay to test for compound auto fluorescence at 535 nm (green) in HepG2 cell free culture (AID 720686).
Assay [7] is described as follows: qHTS assay to test for compound auto fluorescence at 460 nm (blue) in HepG2 cells (AID 720687). The method in brief: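 Blue-channel autofluorescence (Ex/Em 405/460 nm, triamterene-equivalent) was measured after 1 hr compound exposure at 37 C, 5% CO2. Cells were HepG2, plated overnight at 37 C in MEM plus 10% FBS.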
Assay [8] addresses Glucocorticoid receptor (Homo sapiens) (UniProt P04150). Put plainly: qHTS assay to identify small molecule agonists of the glucocorticoid receptor (GR) signaling pathway (AID 720691; active = well fitted activation curve with a large enough effect in the signal ratio in the repeat runs, not every such curve was filed as active; the % refers to the signal ratio). The method in brief:
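Agonist mode in a HeLa line carrying a GRE-controlled beta-lactamase reporter. Compounds act for 18 h at 37 C before a 2 h room-temperature FRET substrate step and fluorescence reading.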

For assay [9] the target is unchanged. Put plainly: qHTS assay to identify small molecule antagonists of the glucocorticoid receptor (GR) signaling pathway (AID 720692; active = well fitted inhibition curve with a large enough effect in the signal ratio in the repeat runs, not every such curve was filed as active; the % refers to the signal ratio; also: potency is read from the fitted curve at half-maximal effect). The procedure, abridged:
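Cells plated, rested 4 h at 37 C/5% CO2; compounds in DMSO pin-transferred; dexamethasone added to 5 nM final; 18 h at 37 C; B/G FRET substrate added, 2 h room temperature; fluorescence measured.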

Assay [10] in a line: qHTS assay to identify small molecule antagonists of the glucocorticoid receptor (GR) signaling pathway - cell viability counter screen (AID 720693). Also: nearly all actives have a fitted effect of over 55% in size.
Assay [11] can be described thus: qHTS assay for identifying genotoxic compounds that show differential cytotoxicity against isogenic chicken DT40 cell lines with known DNA damage response pathways - wild type cell line (AID 743012). Also: nearly all actives have a fitted effect of over 60% in size. Also: potency is read from the fitted curve at half-maximal effect. The method in brief: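 Cells (DT40 wild type, 300/well) are treated with DMSO-dissolved compounds after a ~0.5 h pre-incubation and kept 40 h at 37 C/5% CO2. Viability is then measured by CellTiter-Glo luminescence following 30 min at room temperature.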

Assay [12] is described as follows: qHTS assay for identifying genotoxic compounds that show differential cytotoxicity against isogenic chicken DT40 cell lines with known DNA damage response pathways - Rev3 mutant cell line (AID 743014). Also: nearly all actives have a fitted effect of over 55% in size. Also: potency is read from the fitted curve at half-maximal effect.
The nature of assay [13]: qHTS assay for identifying genotoxic compounds that show differential cytotoxicity against isogenic chicken DT40 cell lines with known DNA damage response pathways - Rad54/Ku70 mutant cell line (AID 743015). Also: nearly all actives have a fitted effect of over 60% in size. Also: potency is read from the fitted curve at half-maximal effect.
A short description of assay [14]: qHTS assay to identify small molecule antagonists of the androgen receptor (AR) signaling pathway - cell viability counter screen (AID 743033; also: nearly all actives have a fitted effect of over 45% in size; also: potency is read from the fitted curve at half-maximal effect).
Assay [15] in a line: qHTS assay to test for compound auto fluorescence at 460 nm (blue) in HepG2 cell free culture (AID 720685). The procedure, abridged:
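Compound (23 nL) or DMSO pinned into cell-free MEM with 10% FBS; blue fluorescence read at 405/460 nm excitation/emission, expressed as auto-fluorescence equivalency to triamterene.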

For assay [16], the target named is Androgen receptor (Homo sapiens) (UniProt P10275). Put plainly: qHTS assay to identify small molecule antagonists of the androgen receptor (AR) signaling pathway (AID 743035; active = well fitted inhibition curve with a large enough effect in the signal ratio in the repeat runs, not every such curve was filed as active; the % refers to the signal ratio). The method in brief:
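Antagonism is scored as loss of R1881-driven beta-lactamase reporter expression in HEK293 cells carrying the reporter under a UAS element, after 16 h co-treatment at 37C and a 2 h room-temperature FRET substrate read.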

Assay [17] shares this target. Put plainly: qHTS assay to identify small molecule agonists of the androgen receptor (AR) signaling pathway (AID 743036; active = well fitted activation curve with a large enough effect in the signal ratio in the repeat runs, with a control signal flat, not every such curve was filed as active; the % refers to the signal ratio). The procedure, abridged:
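Quantitative HTS of the Tox21 10K library in HEK293 cells bearing a stably integrated UAS-controlled beta-lactamase reporter. Compound exposure lasted 16 h at 37C. Reporter activity was detected by FRET substrate fluorescence after 2 h at room temperature.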

The target is the same in assay [18]. Put plainly: qHTS assay to identify small molecule agonists of the androgen receptor (AR) signaling pathway using the MDA cell line (AID 743040; also: nearly all actives have a fitted effect of over 20% in size). The method in brief: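 After a 5 h incubation at 37C and 0% CO2, MDA-kb2 reporter cells were dosed with compounds in DMSO and kept 16 h under the same conditions. Luciferase activity was then read as luminescence with ONE-Glo.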

Assay [19] in a line: qHTS assay to identify small molecule antagonists of the androgen receptor (AR) signaling pathway using the MDA cell line - cell viability counter screen (AID 743041; also: nearly all actives have a fitted effect of over 45% in size). The method in brief: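 R1881-driven MDA-kb2 AR-luc cells, 3,000/well, were dosed with library compounds for 16 h; cell health came from CellTiter-Fluor fluorescence in the reporter wells.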
Assay [20] deals with Androgen receptor (Homo sapiens) (UniProt P10275). Put plainly: qHTS assay to identify small molecule antagonists of the androgen receptor (AR) signaling pathway using the MDA cell line (AID 743042; also: nearly all actives have a fitted effect of over 55% in size). The procedure, abridged: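 Antagonist mode: compounds plus R1881 agonist added to MDA-kb2 AR-luc cells, incubated 16 h at 37C. Luciferase reporter luminescence quantified, with multiplexed CellTiter-Fluor readout for cell viability.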
Chain of Androgen receptor (Homo sapiens) (P10275 whole entry, looked up): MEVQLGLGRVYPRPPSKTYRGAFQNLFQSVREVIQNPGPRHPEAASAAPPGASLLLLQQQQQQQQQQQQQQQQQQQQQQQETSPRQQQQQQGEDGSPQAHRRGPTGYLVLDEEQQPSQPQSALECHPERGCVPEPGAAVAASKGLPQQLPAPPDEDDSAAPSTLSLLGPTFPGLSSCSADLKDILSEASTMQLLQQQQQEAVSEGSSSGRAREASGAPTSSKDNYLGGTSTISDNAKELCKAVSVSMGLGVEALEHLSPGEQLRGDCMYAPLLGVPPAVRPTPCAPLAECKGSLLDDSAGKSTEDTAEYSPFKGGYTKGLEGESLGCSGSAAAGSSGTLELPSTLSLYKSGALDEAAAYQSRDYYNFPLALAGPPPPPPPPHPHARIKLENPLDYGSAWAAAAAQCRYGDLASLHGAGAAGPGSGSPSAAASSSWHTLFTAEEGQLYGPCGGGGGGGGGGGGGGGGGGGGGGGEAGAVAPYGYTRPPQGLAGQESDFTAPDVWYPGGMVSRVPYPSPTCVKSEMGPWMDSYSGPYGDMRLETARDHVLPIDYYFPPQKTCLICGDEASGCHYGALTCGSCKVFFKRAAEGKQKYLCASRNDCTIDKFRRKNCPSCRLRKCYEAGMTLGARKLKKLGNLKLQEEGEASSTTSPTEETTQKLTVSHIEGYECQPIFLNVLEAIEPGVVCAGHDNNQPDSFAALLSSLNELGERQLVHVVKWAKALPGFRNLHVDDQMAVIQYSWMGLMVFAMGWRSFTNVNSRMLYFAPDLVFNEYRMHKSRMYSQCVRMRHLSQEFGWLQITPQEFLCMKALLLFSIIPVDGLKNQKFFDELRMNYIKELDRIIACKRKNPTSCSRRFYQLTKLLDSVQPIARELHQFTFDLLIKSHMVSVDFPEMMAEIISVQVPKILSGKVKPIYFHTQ

Chain of Glucocorticoid receptor (Homo sapiens) (P04150 whole entry, looked up): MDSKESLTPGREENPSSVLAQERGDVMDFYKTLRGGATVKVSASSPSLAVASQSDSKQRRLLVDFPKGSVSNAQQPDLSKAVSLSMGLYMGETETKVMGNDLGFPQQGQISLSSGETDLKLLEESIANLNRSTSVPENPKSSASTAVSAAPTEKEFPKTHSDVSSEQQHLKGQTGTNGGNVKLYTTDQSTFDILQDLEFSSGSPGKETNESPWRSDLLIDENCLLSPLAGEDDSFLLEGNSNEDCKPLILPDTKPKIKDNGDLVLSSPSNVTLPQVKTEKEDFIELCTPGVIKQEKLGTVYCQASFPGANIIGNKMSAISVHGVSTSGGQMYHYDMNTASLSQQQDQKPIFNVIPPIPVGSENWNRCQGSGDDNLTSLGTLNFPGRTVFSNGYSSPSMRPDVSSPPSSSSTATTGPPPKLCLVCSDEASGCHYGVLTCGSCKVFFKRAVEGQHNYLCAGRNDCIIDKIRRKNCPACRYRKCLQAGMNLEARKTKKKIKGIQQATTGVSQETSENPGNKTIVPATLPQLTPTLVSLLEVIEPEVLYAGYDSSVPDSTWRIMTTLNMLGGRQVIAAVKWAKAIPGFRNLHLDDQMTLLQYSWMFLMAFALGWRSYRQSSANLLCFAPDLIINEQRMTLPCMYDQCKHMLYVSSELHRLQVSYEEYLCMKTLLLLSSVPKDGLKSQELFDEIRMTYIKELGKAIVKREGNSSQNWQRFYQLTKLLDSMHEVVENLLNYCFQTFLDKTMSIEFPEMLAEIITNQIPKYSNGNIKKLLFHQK

Turning to `CCCc1c(OCCCCc2nn[nH]n2)ccc(C(C)=O)c1O`, the Potency result in [1], in assay [3], in assay [4], in assay [5], in [6] and in [8] was “inactive” in each case. For the same compound, the Potency result in assay [10] and in assay [14] was “inactive” in each case. In addition, the result in assay [2] and in assay [7] was inactive. The Potency was 23.9 µM (active) in [9]; 29.8 µM (active) in assay [11]; 29.8 µM (active) and inactive in [12]; 21.1 µM (active) and 54.5 µM (active) in assay [13].

With `COC(C)COC(C)COC(C)CO` (stereo not given), the Potency result in assay [1], in assay [3], in [4], in assay [5], in assay [6] and in [11] was “inactive” each time. Further, the Potency result in assay [12], in assay [13], in [14], in assay [16], in [18] and in [19] was “inactive” in each case. For the same compound, in assay [20], the Potency entry was “inactive”. Moreover, the call in assay [2], in assay [15], in assay [7] and in [17] was inactive.

For the compound `CN(C)CCN(Cc1cccs1)c1ccccn1`, the Potency entry in [1], in [3], in [4], in assay [5], in assay [6] and in assay [8] was “inactive” each time. In addition, the Potency result in [9], in assay [10], in assay [12], in assay [13], in assay [14] and in [19] was “inactive” in each case. Moreover, the compound was classed as inactive in assay [2] and in assay [15]. For the same compound, the Potency in assay [11] was 29.8 µM (active) and inactive.

For the compound `c1cc(N(CC2CO2)CC2CO2)ccc1OCC1CO1` (stereo not given), the Potency result in assay [1], in assay [3], in assay [4], in [5], in [6] and in assay [14] was “inactive” throughout. Moreover, in assay [19], the Potency entry was “inactive”. Also, the call in assay [2], in assay [15] and in assay [7] was inactive. Also, the Potency in assay [11] was 687 nM (active) and 306 nM (active); in assay [12] it was 10.9 nM (active) and 12.2 nM (active); in assay [13], 770 nM (active) and 273 nM (active).

Regarding `CC(C)OB(OC(C)C)OC(C)C`, the Potency entry in assay [1], in assay [3], in [4], in [5], in assay [6] and in assay [8] was “inactive” each time. In addition, the Potency entry in assay [9], in assay [11], in assay [12], in assay [13] and in assay [14] was “inactive” in each case. In addition, the compound was called inactive in assay [2] and in assay [15].

Consider `Cc1cccc(C(=O)O)c1`, for which the Potency result in assay [1], in assay [3], in [4], in assay [5], in assay [6] and in assay [11] was “inactive” throughout. Moreover, the Potency result in assay [12], in assay [13], in [14], in assay [16], in assay [18] and in assay [20] was “inactive” in each case. For the same compound, the outcome in assay [2], in assay [15], in [7] and in assay [17] was inactive.

As to `COC(=O)C1=C(C)NC(C)=C(C(=O)OCCN(C)Cc2ccccc2)C1c1cccc([N+](=O)[O-])c1` (stereo not given), the Potency result in assay [1], in assay [3], in [4], in assay [5], in assay [6] and in assay [10] was “inactive” throughout. In addition, the Potency result in assay [19] is “inactive”. The compound was classed as inactive in assay [2] and in assay [15]. For the same compound, the Potency was 23.9 µM (active) and 43.4 µM (active) in [9]; 9.44 µM (active) and 19.2 µM (active) in assay [11]; 11.9 µM (active) and 21.6 µM (active) in assay [12]; 10.6 µM (active) and 19.2 µM (active) in assay [13]; 48.7 µM (active) in assay [14].

With `OC(CCl)CCl`, the Potency result in [1], in [3], in assay [4], in assay [5], in assay [6] and in assay [8] was “inactive” throughout. Besides, the Potency result in [9], in assay [11], in assay [12], in assay [13] and in [14] was “inactive” throughout. The compound was called inactive in assay [2] and in assay [15].
